Hits are enriched below; roughly 3% of the tested compounds scored in any of these assays.
CHT inh: inhibits the human high affinity choline transporter; hit rate 0.86% among 310,000; AID 488975; CHT-expressing cells, membrane potential dye, choline response; stronger effect = lower value; B-score at 10 µM;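 active = B-score over 3 SD under the library average, and starting fluorescence ratio not unusually high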;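 note: choline stimulus applied at its EC90 after an EC20 pre-addition; B-score computed on integrated fluorescence ratio after choline addition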
Target sequence (Q9GZV3 whole entry, looked up): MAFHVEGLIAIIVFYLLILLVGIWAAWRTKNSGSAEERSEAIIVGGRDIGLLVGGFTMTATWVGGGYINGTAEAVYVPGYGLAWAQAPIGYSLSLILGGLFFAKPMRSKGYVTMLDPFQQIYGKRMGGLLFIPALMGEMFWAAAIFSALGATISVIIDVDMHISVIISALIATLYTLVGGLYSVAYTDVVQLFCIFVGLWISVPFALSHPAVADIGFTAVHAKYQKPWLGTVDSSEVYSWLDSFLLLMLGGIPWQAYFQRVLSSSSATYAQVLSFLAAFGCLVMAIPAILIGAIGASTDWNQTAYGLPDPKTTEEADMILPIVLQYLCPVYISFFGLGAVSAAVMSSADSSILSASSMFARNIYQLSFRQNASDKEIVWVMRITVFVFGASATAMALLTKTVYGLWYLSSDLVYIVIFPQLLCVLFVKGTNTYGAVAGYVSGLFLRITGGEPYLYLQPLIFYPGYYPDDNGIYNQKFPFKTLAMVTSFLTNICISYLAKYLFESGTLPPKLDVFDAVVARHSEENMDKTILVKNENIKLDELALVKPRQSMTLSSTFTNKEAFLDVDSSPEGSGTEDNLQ
NALP1 inh: blocks the NALP1 inflammasome reconstituted in yeast | S. cerevisiae NALP1/ASC/caspase-1 growth, X-gal OD620, 72 h | inhibition, % at 10 µM | hit rate 0.61% among 280,000 | AID 2071; in the data active = inhibition mostly above about 24%, no sharp cut-off; inactive = mostly below about 32%
A1 inh: inhibitors of the anti-apoptotic protein A1, read as caspase activation | hit rate 0.066% among 330,000 | caspase activation, % (concentration not given with the values) | MEF A1-2A-BIM cells, Caspase-Glo 3/7 luminescence, 3 h; percent of clofoctol response, vehicle zero;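 active = over half of replicate activation scores above 10%, or exactly half above 10 with the replicate mean above 10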
SUMO Mot1 rescue: SUMOylation pathway inhibition by Mot1-301 growth rescue; growth rescue, % at 18.8 µM; AID 2716; hit rate 1% among 320,000; S. cerevisiae Mot1-301 growth rescue, ATP luminescence, 38.5C; percent above DMSO median, 100 means doubled;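 active = every valid replicate shows activation above 250% relative to neutral control wells; inactive = the rest, any valid replicate at or below 250%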
CHT PAM: human CHT allosteric activation. Q9GZV3. CHT-expressing cells, membrane potential dye, choline EC20; stronger effect = higher value; LV-AA mutant CHT in HEK293 cells. B-score at 10 µM. hit rate 0.49% among 310,000;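 active = initial fluorescence not abnormally high and integrated response B-score, plate-corrected, over 3 SD above library mean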
NALP3 yeast inh: blocks the NALP3 inflammasome reconstituted in yeast; Yeast reconstituted NLRP3/ASC/caspase-1, beta-gal luminescence, 24 h; inhibition, % at 10 µM; hit rate 0.39% among 330,000;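 active = inhibition of 50% or more; inactive = inhibition below 50%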
CHT block conf: human CHT inhibition, confirmatory screen; shares compounds with CHT inh; CHT-expressing cells, choline membrane potential dye; LV-to-AA substituted CHT, HEK293 cells; CHT activity remaining % of control (stronger effect = lower value), % at 10 µM; hit rate 70% among 2,400; AID 493221;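 active = choline transporter activity left, mean of duplicates at 10 µM, below buffer-only control mean minus 3 SD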;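 note: depolarization triggered by choline at its EC90 following an EC20 pre-addition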
HEK293 MPD ctr: counter-screen for CHT inhibitors: effect in parental HEK293 cells; membrane potential ratio readout (active if shifted either direction beyond buffer ±3SD; no single direction) at 10 µM; AID 493222; membrane potential dye, choline response; active = decrease or increase beyond buffer ±3SD; shares compounds with CHT inh; hit rate 4% among 2,400;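 note: parental cells lack the transporter so any hit is non-specific; ratio is peak minus trough fluorescence over baseline after EC90 choline challenge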
A number is an active result; . = inactive; / = no result given.

SMILES	CHT inh	NALP1 inh	A1 inh	SUMO Mot1 rescue	CHT PAM	NALP3 yeast inh	CHT block conf	HEK293 MPD ctr
CN(CC(=O)Nc1ccc(F)cc1)C(=O)Cn1cnc2ccc([N+](=O)[O-])cc2c1=O	/	/	.	.	/	.	/	/
O=C(c1nn(-c2ccccc2)c(=O)c2ccccc12)N1CCN(c2ccccn2)CC1	-6	.	.	.	.	.	.	.
O=[N+]([O-])c1ccc(Sc2ncc3ccccn23)nc1	-13	.	.	.	.	.	7.7%	.
COc1ccc(/C=C/C(=O)OCC(=O)Nc2ccc(N3CCOCC3)cc2)cc1	.	.	.	.	.	.	/	/
CCOc1ccccc1-n1c(SCC(=O)Nc2ccccc2C(=O)O)nc2ccccc2c1=O	.	.	.	.	.	.	/	/
CCC(Oc1ccccc1)C(=O)Nc1nnc(C)s1 (configuration not stated)	.	.	.	.	.	.	/	/
CC1CCCC(C)N1CCCNC(=O)CN1C(=O)c2cccnc2Oc2ccc(Cl)cc21 (configuration not stated)	-7.1	.	.	.	.	.	19%	.
CC(=O)C(Sc1nc(N(C)C)nc(N(C)C)n1)C(=O)Nc1ccccc1 (configuration not stated)	.	.	.	.	.	.	/	/
C#CCOc1c(/C=C\c2nc(O)c([N+](=O)[O-])c(=O)[nH]2)cc(Br)cc1OC	.	.	.	.	.	.	/	/
CC(=O)N1CCN(c2ccc(NCc3ccccc3)cc2)CC1	.	.	.	.	.	.	/	/
CCOC(=O)C1(CCc2ccccc2)CCN(Cc2cnc(N(C)C)s2)CC1	.	.	.	.	.	.	/	/
CCn1c(=O)n(CC)c2cc(S(=O)(=O)N3CCc4ccccc43)ccc21	-5.9	.	.	.	.	.	44%	.
NC(=O)CC(NC(=O)c1ccccc1)c1ccc(N2CCCCCCC2)c([N+](=O)[O-])c1 (configuration not stated)	-11	.	.	.	.	.	1.4%	.
CC(=O)C(Sc1nn(C)c(=S)s1)C(=O)Nc1ccccc1 (configuration not stated)	-5.4	.	.	.	.	.	49%	.
Cc1ccc(CSc2nc3nc(C)cc(C)n3n2)cc1	.	.	.	.	.	.	/	/
CC1CCCCN1C(=O)c1ccc(C(=O)Nc2ccc(F)cc2)cc1 (configuration not stated)	-6.43	/	.	.	.	.	45.0%	.
CN(c1ccccc1)S(=O)(=O)c1cccc(NC(=O)c2ccc(=O)[nH]n2)c1	/	/	.	.	/	.	/	/
CC(C)(C)C(=O)N1CCN(c2ccc(NC(=O)c3ccc4c(c3)OCCO4)cc2)CC1	-5.4	.	.	.	.	.	66%	.
CCN1CCN(c2ncnc3scc(-c4ccc(OC)cc4)c23)CC1	-5.3	.	.	.	.	.	51%	.
COc1cc(CNc2ccc(N3CCCCC3)cc2)ccc1OCC(=O)NC(C)(C)C	-9.9	.	.	.	.	.	47.2%	.
O=c1c2cc(NC(=S)NC3CCCCC3)ccc2nc2n1CCCCC2	-5.4	.	.	.	.	.	58%	.
NC(=O)NC(=O)CN1C(=O)NC(c2ccccc2)(c2ccccc2)C1=O	.	.	.	.	.	.	/	/
NC(=O)C(=O)N/N=C/c1c2ccccc2cc2ccccc12	.	.	.	.	.	.	/	/
Cc1cc(C)nc(N2N=C(CSc3ccc(Cl)cc3)CC2=O)n1	-5	.	.	.	.	.	42%	.
Cc1cc(C(=O)Cn2ncc(Cl)c(Cl)c2=O)c(C)n1CC(F)(F)F	-5.61	.	.	.	.	.	44.5%	.
SMILES	CHT inh	NALP1 inh	A1 inh	SUMO Mot1 rescue	CHT PAM	NALP3 yeast inh	CHT block conf	HEK293 MPD ctr
Cc1ccc(N2CCN(C(=O)C3CCCN(c4ncnc5c4nc4n5CCCCC4)C3)CC2)c(C)c1 (configuration not stated)	-5.9	.	.	.	.	.	45%	.
Cc1cc(C)cc(N(C(=O)c2sc(C)nc2C)C(C(=O)NC(C)(C)C)c2ccncc2)c1 (configuration not stated)	.	.	.	.	.	.	/	/
O=C(O)C1CCN(c2nc(-c3ccccc3)nc3c2oc2ccccc23)CC1	-6	.	.	.	.	.	63%	.
COc1ccccc1NC(=O)C(C)OC(=O)C1CCC(C(C)(C)C)CC1 (configuration not stated)	.	/	.	.	.	.	/	/
COc1ccc2cc3c(N)nn(C(=O)c4ccc(F)cc4)c3nc2c1	.	/	.	.	.	.	/	/
COc1ccccc1OCC(=O)NCCNC(=O)COc1ccccc1OC	.	.	.	.	.	.	/	/
O=C(Nc1cc(F)ccc1F)C1CCCN(c2ncnc3c2nc2n3CCCCC2)C1 (configuration not stated)	-6	.	.	.	.	.	46%	.
O=C(NC1CCCCC1)N1CCN(c2ccccc2)CC1	.	.	.	.	.	.	/	/
COc1cc(C2Nc3ccc4ncccc4c3C3=C2C(=O)CCC3)ccc1O (configuration not stated)	-6.2	.	.	.	.	.	.	.
Cc1cccc(NC(=O)CNC(=O)c2cn(Cc3ccccc3)nc2-c2cccnc2)c1C	/	/	.	.	/	.	/	/
CCSc1nnc(NC(=O)C(C)(C(F)(F)F)C(F)(F)F)s1	-8.8	.	.	.	.	.	70%	.
COC(=O)[C@@]12CCCCN1[C@H](c1ccc(-c3ccc(OC)cc3)cc1)[C@@H]1C(=O)N(C)C(=O)[C@@H]12	.	/	.	.	.	.	/	/
Cc1csc(NC(=O)CSc2nc(C(C)C)nc3ccccc23)n1	-5.9	.	.	.	.	.	60%	.
O=C(c1ccc(OC2CCN(CCc3ccccc3)CC2)cc1)N1CCCCC1CCCO (configuration not stated)	.	.	.	.	.	.	/	/
COc1ccc(CC(=O)Nc2ccc(S(=O)(=O)N3CCN(C)CC3)cc2)cc1	/	/	.	.	/	.	/	/
Cc1ccc(/C=N/n2c(C)nnc2C)cc1	.	/	.	.	.	.	/	/
c1cc[n+](CCC[n+]2ccccc2)cc1	.	.	.	.	.	.	/	/
CC(C)(C)OC(=O)COc1ccc(/C=N/NC(=O)CN2CCCCC2)cc1	/	.	/	/	/	.	/	/
CC(C)c1ccc(NC2(C#N)C(=O)Nc3ccccc32)cc1 (configuration not stated)	.	.	.	.	.	.	/	/
